In assay [1] the target is Voltage-gated inwardly rectifying potassium channel KCNH2 (Homo sapiens) (UniProt Q12809). Nature of the assay: qHTS Assay for Small Molecule Inhibitors of the Human hERG Channel Activity (AID 588834).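 Further: lower thallium flux fluorescence means stronger hERG block; nearly all actives have a fitted effect of over 50% in size.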 Further: potency means the concentration at half of the fitted maximal effect. The method in brief: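 Homogeneous FluxOR thallium flux assay using hERG-expressing U2OS cells (BacMam). Compound treatment about 10 minutes preceded stimulation; reduced fluorescence taken as channel block.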

The target in assay [2] is Luciferin 4-monooxygenase (Photinus pyralis) (UniProt P08659). The assay can be described thus: Biochemical firefly luciferase enzyme assay for NPC (AID 624030).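 Further: purified P. pyralis luciferase at 10 nM with luciferin and ATP substrate; series mostly up to about 59 µM; 0% = DMSO and -100% = full luciferase inhibition by PTC124 control; nearly all actives have a fitted effect of over 70% in size.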 The method, boiled down:
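Counter-screen for direct inhibition of the luciferase enzyme by approved-drug library compounds, run at 10 nM enzyme in 50 mM Tris acetate (final). Luminescence was read within 5 min of enzyme-buffer addition and normalized to PTC124 versus DMSO (0%).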

The target in assay [3] is Glucocorticoid receptor (Homo sapiens) (UniProt P04150). Nature of the assay: qHTS assay for small molecule antagonists of glucocorticoid receptor signaling (AID 588533; active means well fitted inhibition curve with a large enough effect in the signal ratio, with a control signal flat, not every such curve was filed as active; the % refers to the signal ratio;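 further: cells stimulated with 2 nM dexamethasone as agonist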; further: potency means the concentration at half of the fitted maximal effect). The method in brief: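 Antagonist-mode qHTS: compound titrations added to GRE-bla HeLa cells, then dexamethasone 2 nM final; 18 h, 37 C. CCF4 FRET fluorescence normalized to dexamethasone and DMSO; IC50 from Hill fit.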

Assay [4] is described as follows: qHTS assay for small molecule antagonists of peroxisome proliferator-activated receptor delta signaling (AID 588535; active means well fitted inhibition curve with a large enough effect in the signal ratio, with a control signal flat, not every such curve was filed as active; the % refers to the signal ratio;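 on max response: cells co-treated with a PPAR-delta agonist as stimulator during compound exposure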). The following applies: HEK293T PPARd-UAS-bla, beta-lactamase FRET ratio, 18 h; 460 nm channel. The method in brief:
(§1)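 Inhibition of PPAR-delta response element-driven beta-lactamase expression is measured in HEK293T cells exposed to a compound titration series for 18 hrs at 37 C. Half-maximal inhibition comes from Hill equation fitting.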

The target in assay [5] is Peroxisome proliferator-activated receptor delta (Homo sapiens) (UniProt Q03181). Described as above. The method in brief:
as §1

Assay [6] has as its target Peroxisome proliferator-activated receptor gamma (Homo sapiens) (UniProt P37231). The assay can be described thus: qHTS assay for small molecule agonists of peroxisome proliferator-activated receptor gamma signaling (AID 588536; active means well fitted curve in the direction sought with a large enough effect in the signal ratio, with a control signal flat, not every such curve was filed as active; the % refers to the signal ratio;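 further: 0% = DMSO basal wells and 100% = rosiglitazone at 2 µM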). The method in brief:
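This is an agonist-mode beta-lactamase reporter assay in HEK293 PPAR-gamma-UAS-bla cells with 1% charcoal/dextran FBS. Compound titrations ran 16 h at 37 C before CCF4 detection. EC50 and efficacy are Hill fits scaled to 2 uM rosiglitazone (100%) and DMSO basal.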

For assay [7] the target is unchanged. Nature of the assay: qHTS assay for small molecule antagonists of peroxisome proliferator-activated receptor gamma signaling (AID 588537; active means well fitted inhibition curve with a large enough effect in the signal ratio, with a control signal flat, not every such curve was filed as active; the % refers to the signal ratio;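 further: reporter cells co-stimulated with 50 nM rosiglitazone agonist during compound treatment; % of control where 0% means no effect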). The method in brief: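 Compounds are tested as concentration series for inhibition of rosiglitazone-driven (50 nM) reporter expression in GeneBLAzer PPAR-gamma-UAS-bla HEK293 cells. After 16 h at 37 C, CCF4 substrate is added for 2 h at room temperature and blue/green fluorescence is measured.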

The target in assay [8] is Vitamin D3 receptor (Homo sapiens) (UniProt P11473). Nature of the assay: qHTS assay for small molecule antagonists of vitamin D receptor signaling (AID 588541; calls by dose curve;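 further: receptor activated by calcitriol during compound treatment; series mostly up to about 77 µM; on the % scale 0 is the no-effect control and ±100 the full control effect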). The method in brief:
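VDR-UAS-bla HEK293T cells (2000/well, 2% charcoal-stripped FBS) were treated with titrated compounds plus 1-alpha,25-dihydroxyvitamin D3 (50 nM or 3 nM final) for 16 h at 37 C. CCF4 beta-lactamase fluorescence was read; Hill fits gave IC50.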

A short description of assay [9]: qHTS assay for small molecule agonists of retinoid X receptor alpha signaling (AID 588544; calls by dose curve;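 on activation: 0% = DMSO basal wells and 100% = reference agonist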). The following applies: HEK293T RXRa-UAS-bla, beta-lactamase reporter, 18 h; 530 nm emission.
Assay [10] concerns the target Retinoic acid receptor RXR-alpha (Homo sapiens) (UniProt P19793). The description is as above.
The target of assay [11] is Thyroid hormone receptor beta (Homo sapiens) (UniProt P10828). The assay can be described thus: qHTS assay for small molecule agonists of thyroid hormone receptor beta signaling (AID 588545; calls by dose curve). The method, boiled down:
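Cells (2500/well) were seeded, incubated 4 hrs at 37 C, dosed with a compound series, incubated 18 hrs, loaded with CCF4 dye for 2 hrs at RT, then read for fluorescence. Data were scaled between DMSO (0%) and 10 nM T3 (100%).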

Assay [12] is described as follows: qHTS assay for small molecule antagonists of retinoid X receptor alpha signaling (AID 588546; active means well fitted inhibition curve with a large enough effect in the signal ratio, with a control signal flat, not every such curve was filed as active; the % refers to the signal ratio;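 further: cells stimulated with 9-cis-retinoic acid as agonist; on the % scale 0 is the no-effect control and ±100 the full control effect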). The following applies: HEK293T RXRa-UAS-bla, beta-lactamase ratio, antagonist mode; measured here: W530 green channel, cytotoxicity proxy. The method, boiled down: (§2)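 Beta-lactamase reporter inhibition, read as CCF4 fluorescence ratio (ex 405, em 460/530 nm) after 2 h at RT. HEK293T UAS-bla cells, 2500/well, were stimulated with 9-cis-RA at 500 or 100 nM final alongside test compound for 18 h at 37 C.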

Assay [13] concerns the target Retinoic acid receptor RXR-alpha (Homo sapiens) (UniProt P19793). The description is as above. To be noted: HEK293T RXRa-UAS-bla, beta-lactamase ratio, antagonist mode. The method in brief: as §2
In assay [14] the target is Thyroid hormone receptor beta (Homo sapiens) (UniProt P10828). Nature of the assay: qHTS assay for small molecule antagonists of thyroid hormone receptor beta signaling (AID 588547; active means well fitted inhibition curve with a large enough effect in the signal ratio, with a control signal flat, not every such curve was filed as active; the % refers to the signal ratio;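 further: cells stimulated with 0.4 nM T3 agonist during compound exposure; series mostly up to about 77 µM; on the % scale 0 is the no-effect control and ±100 the full control effect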). To be noted: TR-UAS-bla HEK293, beta-lactamase ratio, antagonist mode, 18 h. The method in brief: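 TR-UAS-bla GripTite HEK293 cells in 2% charcoal/dextran FBS medium were preincubated 4 h at 37 C, given compound (0.59 nM to 92 uM) plus 0.4 nM T3 (final) for 18 h, then CCF4 for 2 h at RT; Hill fit gave IC50.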

The nature of assay [15]: S16 Schwann cell viability assay (CellTiter-Glo assay) (AID 624031).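 Further: native untransfected S16 rat Schwann cells; series mostly up to about 58 µM; plate controls were DMSO-treated cells for no effect and cell-free wells for full effect; nearly all actives have a fitted effect of over 70% in size.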 The method, boiled down:
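Counter-screen for cytotoxicity: parental S16 rat Schwann cells lacking the PMP22 reporters, treated 24 h with compound, viability from cellular ATP by CellTiter-Glo luminescence, normalized to DMSO (0%) and no-cell wells.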

Assay [16] in a line: S16 Schwann cell PMP22 intronic element firefly luciferase assay (AID 624032).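 Further: series mostly up to about 58 µM; plate controls were DMSO for no effect and PTC124 positive control mean for full effect; nearly all actives have a fitted effect of over 30% in size.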 The method in brief:
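Rat S16 Schwann cells stably carrying a PMP22 intronic element-driven Fluc reporter were seeded overnight, then exposed to compounds for 24 h at 37 °C. Luminescence was normalized to PTC124 (positive control) and DMSO (0% activity).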

The nature of assay [17]: S16 Schwann cell PMP22 intronic element beta-lactamase assay (AID 624044; calls by dose curve;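 further: 0% = DMSO and -100% = potassium clavulanate positive control; nearly all actives have a fitted effect of over 15% in size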). The method in brief:
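Beta-lactamase reporter under a PMP22 intronic regulatory element in stable S16 rat Schwann cells; 24 h compound exposure. 460 nm blue signal normalized between DMSO (0%) and potassium clavulanate, with 535 nm FRET tracking viability; curves classed by r2 and response.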

Assay [18] concerns the target Bile acid receptor (Homo sapiens) (UniProt Q96RI1). Nature of the assay: qHTS assay for small molecule antagonists of farnesoid X receptor signaling (AID 588526; calls by dose curve; further: on the % scale 0 is the no-effect control and ±100 the full control effect). The method, boiled down:
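Concentration-response titrations were fitted to the Hill equation for half-maximal inhibition and maximal response, with data normalised to 50 uM chenodeoxycholic acid and DMSO control wells. Cells: FXR-UAS-bla HEK293T, dialyzed FBS.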

Assay [19] addresses Androgen receptor (Homo sapiens) (UniProt P10275). The assay can be described thus: qHTS assay for small molecule agonists of androgen receptor signaling (AID 588515; active means well fitted curve in the direction sought with a large enough effect in the signal ratio, with a control signal flat; the % refers to the signal ratio; further: on the % scale 0 is the no-effect control and ±100 the full control effect). The following applies: AR-UAS-bla HEK293, beta-lactamase ratio, agonist 16 h; activation: stronger effect = higher value. The method, boiled down: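 Stimulation of an AR-responsive β-lactamase reporter in GripTite HEK293 cells was measured after 16 h compound exposure at 37 °C, via CCF4 fluorescence after 2 h RT. EC50 from Hill fits, normalized to R1881 at 30 nM.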

Assay [20] shares this target. The assay can be described thus: qHTS assay for small molecule antagonists of androgen receptor signaling (AID 588516; active means well fitted curve in the direction sought with a large enough effect in the signal ratio, with a control signal flat, not every such curve was filed as active; the % refers to the signal ratio; further: on the % scale 0 is the no-effect control and ±100 the full control effect). The method, boiled down:
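Compounds tested in titration against 10 nM R1881 in AR-responsive bla reporter HEK 293 cells; CCF4 fluorescence (460/530 nm) after 16 h exposure gave IC50 and efficacy.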

Where “and” joins values, the source holds several entries; their conditions need not be identical. Equal entries are not always repeated. Inconclusive results are not listed. Calls of active or inactive are those of the source. Unless noted, the call rests on the fitted dose curve; in most records, active means well fitted curve in the direction sought with a large enough effect; inconclusive means small, poorly fitted or top-dose-only effect, or another doubt; inactive means no such curve, though single readings can be large; an effect the other way counts as inactive or inconclusive.

Chain of Peroxisome proliferator-activated receptor delta (Homo sapiens) (Q03181 whole entry, looked up): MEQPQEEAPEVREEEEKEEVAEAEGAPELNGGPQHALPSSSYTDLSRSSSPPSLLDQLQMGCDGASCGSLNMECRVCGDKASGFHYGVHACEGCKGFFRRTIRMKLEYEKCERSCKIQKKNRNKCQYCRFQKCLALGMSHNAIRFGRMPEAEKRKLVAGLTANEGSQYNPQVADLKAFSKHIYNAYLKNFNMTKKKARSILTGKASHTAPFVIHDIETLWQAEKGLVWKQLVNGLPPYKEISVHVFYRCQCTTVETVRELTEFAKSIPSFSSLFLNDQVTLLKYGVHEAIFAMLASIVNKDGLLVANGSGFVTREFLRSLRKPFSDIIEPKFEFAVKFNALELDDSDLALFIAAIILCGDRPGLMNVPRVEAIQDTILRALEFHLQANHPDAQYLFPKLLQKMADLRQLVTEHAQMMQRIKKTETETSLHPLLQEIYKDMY
Chain of Luciferin 4-monooxygenase (Photinus pyralis) (P08659 whole entry, looked up): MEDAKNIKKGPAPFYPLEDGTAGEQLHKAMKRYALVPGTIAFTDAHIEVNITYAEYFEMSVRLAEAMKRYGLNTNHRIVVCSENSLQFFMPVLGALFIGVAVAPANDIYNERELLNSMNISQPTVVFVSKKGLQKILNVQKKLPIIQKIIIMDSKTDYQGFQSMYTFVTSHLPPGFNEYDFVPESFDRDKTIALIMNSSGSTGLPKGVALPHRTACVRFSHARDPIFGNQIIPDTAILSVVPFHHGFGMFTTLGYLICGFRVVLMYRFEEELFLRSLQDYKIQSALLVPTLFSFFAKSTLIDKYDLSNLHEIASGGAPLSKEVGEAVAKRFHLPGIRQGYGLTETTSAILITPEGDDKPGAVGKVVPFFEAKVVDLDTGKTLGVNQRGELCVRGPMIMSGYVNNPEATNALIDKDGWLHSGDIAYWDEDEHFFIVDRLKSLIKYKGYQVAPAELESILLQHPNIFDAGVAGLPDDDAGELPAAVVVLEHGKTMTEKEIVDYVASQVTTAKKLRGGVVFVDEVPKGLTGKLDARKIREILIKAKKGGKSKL
Chain of Peroxisome proliferator-activated receptor gamma (Homo sapiens) (P37231 whole entry, looked up): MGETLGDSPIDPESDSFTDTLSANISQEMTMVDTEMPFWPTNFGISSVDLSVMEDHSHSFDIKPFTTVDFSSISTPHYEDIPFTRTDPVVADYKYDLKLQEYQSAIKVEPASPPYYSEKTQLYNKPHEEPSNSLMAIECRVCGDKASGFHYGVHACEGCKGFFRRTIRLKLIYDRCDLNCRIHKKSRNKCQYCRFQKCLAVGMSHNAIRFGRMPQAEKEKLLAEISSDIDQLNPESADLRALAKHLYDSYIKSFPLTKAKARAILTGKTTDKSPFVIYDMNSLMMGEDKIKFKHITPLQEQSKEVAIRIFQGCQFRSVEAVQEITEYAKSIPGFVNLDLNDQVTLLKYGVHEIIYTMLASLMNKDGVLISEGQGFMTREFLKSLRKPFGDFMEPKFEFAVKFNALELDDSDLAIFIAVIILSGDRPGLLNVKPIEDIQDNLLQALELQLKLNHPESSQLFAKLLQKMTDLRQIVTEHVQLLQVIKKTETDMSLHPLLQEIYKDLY
Chain of Bile acid receptor (Homo sapiens) (Q96RI1 whole entry, looked up): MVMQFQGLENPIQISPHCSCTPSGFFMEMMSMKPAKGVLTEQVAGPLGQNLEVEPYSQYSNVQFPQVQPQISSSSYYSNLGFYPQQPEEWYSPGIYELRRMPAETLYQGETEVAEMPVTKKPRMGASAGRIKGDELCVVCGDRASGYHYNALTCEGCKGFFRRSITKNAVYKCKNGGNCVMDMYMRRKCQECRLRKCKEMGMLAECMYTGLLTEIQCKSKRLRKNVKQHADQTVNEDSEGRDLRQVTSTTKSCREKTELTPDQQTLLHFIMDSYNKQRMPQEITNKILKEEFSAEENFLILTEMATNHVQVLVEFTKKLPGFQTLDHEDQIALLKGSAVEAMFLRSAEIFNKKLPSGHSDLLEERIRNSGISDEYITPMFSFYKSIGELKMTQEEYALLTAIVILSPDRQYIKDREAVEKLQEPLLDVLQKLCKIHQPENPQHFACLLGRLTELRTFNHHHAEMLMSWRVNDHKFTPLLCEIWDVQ
Chain of Thyroid hormone receptor beta (Homo sapiens) (P10828 whole entry, looked up): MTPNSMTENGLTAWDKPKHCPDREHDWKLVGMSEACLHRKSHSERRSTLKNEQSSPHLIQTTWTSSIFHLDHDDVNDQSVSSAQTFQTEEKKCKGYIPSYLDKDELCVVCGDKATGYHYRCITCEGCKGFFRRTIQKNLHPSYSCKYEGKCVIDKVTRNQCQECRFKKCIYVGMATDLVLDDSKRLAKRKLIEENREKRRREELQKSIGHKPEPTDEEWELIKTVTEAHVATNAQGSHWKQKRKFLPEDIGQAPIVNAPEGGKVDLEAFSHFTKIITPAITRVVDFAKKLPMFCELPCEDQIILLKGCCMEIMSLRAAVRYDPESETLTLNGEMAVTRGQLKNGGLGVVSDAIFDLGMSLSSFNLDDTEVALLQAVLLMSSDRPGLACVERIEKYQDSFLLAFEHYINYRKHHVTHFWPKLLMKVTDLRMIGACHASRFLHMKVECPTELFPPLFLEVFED
Chain of Retinoic acid receptor RXR-alpha (Homo sapiens) (P19793 whole entry, looked up): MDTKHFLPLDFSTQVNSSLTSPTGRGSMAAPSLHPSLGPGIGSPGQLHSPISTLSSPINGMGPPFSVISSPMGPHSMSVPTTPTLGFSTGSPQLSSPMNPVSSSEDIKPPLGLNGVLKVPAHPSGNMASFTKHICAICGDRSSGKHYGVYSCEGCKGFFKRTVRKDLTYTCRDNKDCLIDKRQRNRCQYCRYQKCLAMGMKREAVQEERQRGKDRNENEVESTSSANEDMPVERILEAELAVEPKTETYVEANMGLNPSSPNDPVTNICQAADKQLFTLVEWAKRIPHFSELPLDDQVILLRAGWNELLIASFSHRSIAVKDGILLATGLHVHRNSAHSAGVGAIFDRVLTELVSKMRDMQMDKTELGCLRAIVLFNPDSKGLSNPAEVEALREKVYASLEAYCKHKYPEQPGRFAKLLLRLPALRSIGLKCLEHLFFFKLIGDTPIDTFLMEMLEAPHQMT
Chain of Androgen receptor (Homo sapiens) (P10275 whole entry, looked up): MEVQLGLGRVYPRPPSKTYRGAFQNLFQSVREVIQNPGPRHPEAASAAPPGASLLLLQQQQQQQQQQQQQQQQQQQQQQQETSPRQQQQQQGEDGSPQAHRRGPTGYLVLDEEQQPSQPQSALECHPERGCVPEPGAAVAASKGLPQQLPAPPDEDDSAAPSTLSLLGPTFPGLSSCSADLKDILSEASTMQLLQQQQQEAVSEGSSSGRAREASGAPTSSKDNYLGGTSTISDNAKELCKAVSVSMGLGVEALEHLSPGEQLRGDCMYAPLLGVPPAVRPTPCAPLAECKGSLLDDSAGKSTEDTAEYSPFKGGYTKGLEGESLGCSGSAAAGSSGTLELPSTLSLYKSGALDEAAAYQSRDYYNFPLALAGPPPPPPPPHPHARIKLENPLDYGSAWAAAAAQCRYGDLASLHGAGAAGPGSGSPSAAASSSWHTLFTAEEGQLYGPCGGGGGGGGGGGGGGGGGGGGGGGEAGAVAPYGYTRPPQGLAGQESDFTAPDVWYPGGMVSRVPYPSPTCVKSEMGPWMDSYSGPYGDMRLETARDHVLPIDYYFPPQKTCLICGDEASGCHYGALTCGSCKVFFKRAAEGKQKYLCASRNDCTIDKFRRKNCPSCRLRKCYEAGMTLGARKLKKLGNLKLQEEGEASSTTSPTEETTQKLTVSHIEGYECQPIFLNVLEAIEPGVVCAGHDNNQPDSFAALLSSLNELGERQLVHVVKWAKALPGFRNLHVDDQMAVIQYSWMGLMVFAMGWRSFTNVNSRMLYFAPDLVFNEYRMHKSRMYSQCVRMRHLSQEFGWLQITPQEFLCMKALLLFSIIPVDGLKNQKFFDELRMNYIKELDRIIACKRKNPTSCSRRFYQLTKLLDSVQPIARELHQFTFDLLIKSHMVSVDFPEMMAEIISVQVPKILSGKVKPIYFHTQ
Chain of Vitamin D3 receptor (Homo sapiens) (P11473 whole entry, looked up): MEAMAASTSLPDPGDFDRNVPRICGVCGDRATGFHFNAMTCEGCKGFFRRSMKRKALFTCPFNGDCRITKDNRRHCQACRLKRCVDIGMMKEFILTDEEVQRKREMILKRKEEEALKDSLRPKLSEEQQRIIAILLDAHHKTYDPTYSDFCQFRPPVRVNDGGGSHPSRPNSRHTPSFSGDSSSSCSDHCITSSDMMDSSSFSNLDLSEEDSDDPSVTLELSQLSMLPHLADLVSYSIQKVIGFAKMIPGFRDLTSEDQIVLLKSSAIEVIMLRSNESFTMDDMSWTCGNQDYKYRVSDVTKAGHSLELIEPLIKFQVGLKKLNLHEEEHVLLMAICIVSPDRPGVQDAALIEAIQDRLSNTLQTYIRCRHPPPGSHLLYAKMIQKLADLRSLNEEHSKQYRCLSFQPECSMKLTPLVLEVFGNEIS

For the compound `CN(C)CCCN1c2ccccc2Sc2ccccc21`, the Potency in assay [1] is 3.98 µM (active) and 10 µM (active). Further, the Potency result in [2] was “inactive”.

On to `CCCNC(C)C(=O)Nc1ccccc1C` (stereo not drawn), for which, in assay [1], the Potency entry is “inactive”.

Regarding `COc1cc(Cc2cnc(N)nc2N)cc(OC)c1OC`, the Potency result in assay [3], in assay [11], in [1], in assay [2], in [15] and in [16] was “inactive” each time. For the same compound, the Potency entry in assay [17] was “inactive”. Further, the max response in assay [4] was 38%; in [9], 1.73%; in assay [12], -17.2%; in [13] it was 0.608% (inactive). The compound was classed as inactive in assay [5], in assay [6], in assay [7], in assay [8] and in assay [10]. The activity change % (negative = inhibition) in assay [14] is -6.78% (inactive).

As for `Cc1cccc(C)c1NC(=O)C(C)N` (stereo not drawn), in assay [1], the Potency result is “inactive”.

As to `CC(C)(Oc1ccc(CCNC(=O)c2ccc(Cl)cc2)cc1)C(=O)O`, the compound was called inactive in [18], in [7], in [8] and in [10]. Moreover, the Potency result in [3], in assay [11], in assay [1], in assay [2] and in assay [16] was “inactive” throughout. Also, the max response is 19.7% in [9], 1.78% in assay [12] and -3.89% (inactive) in [13]. In [14], the activity change % (negative = inhibition) was 12.2% (inactive).

As for `C[C@]12CCC(=O)C=C1CC[C@@H]1[C@@H]2C(=O)C[C@@]2(C)[C@H]1CC[C@]2(O)C(=O)CO`, the Potency in [3] was 28.2 µM (active). The max response in assay [4] was 10.6%; in [9] it was 17.3%; in assay [12], 12.6%; in assay [13], -20.1% (inactive). Besides, the call in assay [5], in assay [6], in [7], in assay [8] and in assay [10] was inactive. Also, the Potency result in assay [11] and in [1] was “inactive” each time. The activity change % (negative = inhibition) in assay [14] was 8.91% (inactive).

With `CN=C(NC#N)NCCSCc1nc[nH]c1C`, the call in assay [18], in assay [5], in assay [6], in [7], in assay [8] and in [10] was inactive. Moreover, the max response in assay [4] is -4.23%; in assay [9], 10.9%; in assay [12], 1.01%; in assay [13], 4.57% (inactive). Also, the Potency result in assay [11], in assay [1], in [2] and in assay [15] was “inactive” throughout. Also, in assay [14], the activity change % (negative = inhibition) was 11.1% (inactive).

With `CCc1c(C)[nH]c2c1C(=O)C(CN1CCOCC1)CC2` (stereo not drawn), the Potency result in [1] is “inactive”.

`CCCN(CCC)C(=O)C(CCC(=O)O)NC(=O)c1ccccc1` (stereo not drawn): in [1], the Potency entry was “inactive”.

On to `CCCCOCCOCCOCc1cc2c(cc1CCC)OCO2`, for which, in assay [19], the activation is 19.3% (inactive) and -3.12% (inactive). For the same compound, the result in assay [20], in assay [18], in assay [5], in assay [6], in assay [7] and in assay [10] was inactive. The max response in [4] is 7.63%; in [9], 14.8% and -2.85%; in assay [12] it was -2.81% and -3.67%; in assay [13] it was -27.1% (inactive) and 3.9% (inactive). Moreover, the Potency result in [11], in assay [1], in assay [2], in [15], in assay [16] and in [17] was “inactive” throughout. In addition, the activity change % (negative = inhibition) in assay [14] is 4.23% (inactive) and -22.6% (inactive).

For the compound `COc1ccc2c(c1OC)C(=O)O[C@@H]2[C@H]1c2c(cc3c(c2OC)OCO3)CCN1C`, the Potency entry in assay [1] was “inactive”.
